Results reported in the supplement of paper PMC7411640.
Where a name gives a salt, the structure may show the parent alone.

System: MDA-MB-468
Test: phospho-S6 immunofluorescence (DAPI-normalised), per-plate z-score; higher = higher phospho-S6 signal (less pathway suppression)
Conditions: 24 h
Description: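 GPCR-targeted compound library (MedChemExpress HY-L006) tested on MDA-MB-468 PTEN-null TNBC cells in 384-well plates at 0.1, 1 or 10 uM, combined with vehicle, GDC0941 450 nM or lapatinib 1 uM, for 24 h. Phospho-S6 (S240/244) immunofluorescence normalised to DAPI and expressed as a per-plate z-score; values are the mean of biological triplicates.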

SMILES: CN1CCC(=C2c3ccccc3CCc3sccc32)CC1 [Pizotifen] (compound 10 µM)
- phospho-S6 immunofluorescence (z-score) (co-treatment: GDC0941 450 nM): 0.35
- phospho-S6 immunofluorescence (z-score) (co-treatment: lapatinib 1 uM): -1.87
- phospho-S6 immunofluorescence (z-score) (co-treatment: vehicle): -0.19

SMILES: CCC(=O)OCC(=O)[C@@]1(OC(=O)CC)[C@@H](C)C[C@H]2[C@@H]3CCC4=CC(=O)C=C[C@]4(C)[C@@]3(F)[C@@H](O)C[C@@]21C [Betamethasone dipropionate] (compound 10 µM)
- phospho-S6 immunofluorescence (z-score) (co-treatment: GDC0941 450 nM): -0.51
- phospho-S6 immunofluorescence (z-score) (co-treatment: lapatinib 1 uM): -0.45
- phospho-S6 immunofluorescence (z-score) (co-treatment: vehicle): 0.82

SMILES: O=C(CCCN1CCC(O)(c2ccc(Cl)cc2)CC1)c1ccc(F)cc1 [Haloperidol] (compound 10 µM)
- phospho-S6 immunofluorescence (z-score) (co-treatment: GDC0941 450 nM): 1.78
- phospho-S6 immunofluorescence (z-score) (co-treatment: lapatinib 1 uM): -0.01
- phospho-S6 immunofluorescence (z-score) (co-treatment: vehicle): 0.93

SMILES: CC(=O)OCC(=O)[C@@]1(O)CC[C@H]2[C@@H]3CCC4=CC(=O)CC[C@]4(C)[C@H]3[C@@H](O)C[C@@]21C [Hydrocortisone (acetate)] (compound 10 µM)
- phospho-S6 immunofluorescence (z-score) (co-treatment: GDC0941 450 nM): -0.25
- phospho-S6 immunofluorescence (z-score) (co-treatment: lapatinib 1 uM): 1.4
- phospho-S6 immunofluorescence (z-score) (co-treatment: vehicle): -0.24

SMILES: CC(C)=CCC[C@](C)(O)[C@H]1CC[C@]2(C)[C@@H]1[C@H](O)C[C@@H]1[C@@]3(C)CC[C@H](O)C(C)(C)[C@@H]3[C@@H](O)C[C@]12C [(20S)-Protopanaxatriol] (compound 10 µM)
- phospho-S6 immunofluorescence (z-score) (co-treatment: GDC0941 450 nM): -1.71
- phospho-S6 immunofluorescence (z-score) (co-treatment: lapatinib 1 uM): -2.12
- phospho-S6 immunofluorescence (z-score) (co-treatment: vehicle): -0.03

SMILES: C=CCN1CCCC1CNC(=O)c1cc(S(N)(=O)=O)cc(OC)c1OC (stereo not drawn) [Veralipride] (compound 10 µM)
- phospho-S6 immunofluorescence (z-score) (co-treatment: GDC0941 450 nM): -0.02
- phospho-S6 immunofluorescence (z-score) (co-treatment: lapatinib 1 uM): 1.05
- phospho-S6 immunofluorescence (z-score) (co-treatment: vehicle): 0.08

SMILES: N#Cc1ccc2[nH]cc(CCCCN3CCN(c4ccc5oc(C(N)=O)cc5c4)CC3)c2c1 [Vilazodone (Hydrochloride)] (compound 10 µM)
- phospho-S6 immunofluorescence (z-score) (co-treatment: GDC0941 450 nM): -0.01
- phospho-S6 immunofluorescence (z-score) (co-treatment: lapatinib 1 uM): -0.76
- phospho-S6 immunofluorescence (z-score) (co-treatment: vehicle): 0.65

SMILES: N[C@@H](COP(=O)(O)O)C(=O)O [O-Phospho-L-serine] (compound 10 µM)
- phospho-S6 immunofluorescence (z-score) (co-treatment: GDC0941 450 nM): 0.23
- phospho-S6 immunofluorescence (z-score) (co-treatment: lapatinib 1 uM): 0.05
- phospho-S6 immunofluorescence (z-score) (co-treatment: vehicle): -0.66

SMILES: CC(C)N(CC[C@H](c1ccccc1)c1cc(CO)ccc1O)C(C)C [(R)-5-Hydroxymethyl Tolterodine] (compound 10 µM)
- phospho-S6 immunofluorescence (z-score) (co-treatment: GDC0941 450 nM): 0.35
- phospho-S6 immunofluorescence (z-score) (co-treatment: lapatinib 1 uM): 0.44
- phospho-S6 immunofluorescence (z-score) (co-treatment: vehicle): 0.11

SMILES: Cc1cc(C(C)(C)C)cc(C)c1CC1=NCCN1 [Xylometazoline (hydrochloride)] (compound 10 µM)
- phospho-S6 immunofluorescence (z-score) (co-treatment: GDC0941 450 nM): 0.43
- phospho-S6 immunofluorescence (z-score) (co-treatment: lapatinib 1 uM): -0.12
- phospho-S6 immunofluorescence (z-score) (co-treatment: vehicle): -0.38

SMILES: COc1ccc(CNC(=O)c2sc3nc(C)cc(C)c3c2N)cc1 (compound 10 µM)
- phospho-S6 immunofluorescence (z-score) (co-treatment: GDC0941 450 nM): -1.98
- phospho-S6 immunofluorescence (z-score) (co-treatment: lapatinib 1 uM): 1.66
- phospho-S6 immunofluorescence (z-score) (co-treatment: vehicle): 0.34
